This note sets out measurements from ChEMBL document CHEMBL3988442, “University of Dundee, Small-Polar-MMV Screening Library” (2021).

Each structure is given as a SMILES string. About 13,000 (27%) of roughly 48,000 compounds showed an effect of 50% or more. The list shows a part of the results.

The experiment has as its system Wolbachia pipientis. Description: Anti-Wolbachia Cell-Based Screen. Type of experiment: functional. Conditions: 5 µM. The arrangement: scale not given: in the data most compounds retested in dose-response had high values.
Regarding `COc1cc(F)ccc1-c1cnc(N)cn1`, the “Percent Effect” value is recorded as 4.903%. The figure for `COc1ccc(-c2cn3c(n2)CO[C@@H](CNCc2ccccn2)C3)cc1` is -5.771%. With `CCCC(=O)N(CCCN1CCOCC1)c1nc2c(C)c(C)ccc2s1.Cl`, the “Percent Effect” value is reported as 4.916%. Regarding `Cn1cc(CCC(=O)N2CCN(Cc3ccncc3)CC2)cn1`, the “Percent Effect” value was -1.736%. Turning to `COc1ccc(N2CCCN(C(=O)Cc3csc(C)n3)CC2)cc1`, the “Percent Effect” value is on record as -1.36%. The figure for `CCSCCNc1nc2c(s1)c(C)nn2C` is 7.108%; for `CCN(Cc1noc(CC(C)C)n1)Cc1ncccc1C(=O)O` it is 0.41%; for `CCCS(=O)(=O)N1CCc2onc(CNc3ncccn3)c2C1` it is 6.344%. The figure for `O=C(c1cc(COc2ccc3c(c2)OCO3)[nH]n1)N1CCCO1` is -2.662%; for `Cc1ccc(Cl)cc1NC(=O)Cn1cc(C(=O)O)ccc1=O` it is 11.02%; for `CCCN1CCC(Nc2nc(C)ns2)CC1` it is -28.04%. The figure for `O=C(NCc1ccco1)[C@H]1CC[C@@H]2[C@@H](CCN2Cc2nccs2)O1.O=C(O)C(F)(F)F` is 5.491%. In the case of `COc1nc2c(cc1C(=O)NCCc1nc3c(s1)CCC3)CCC2`, the “Percent Effect” value was -9.23%. The figure for `CC(C(=O)NCc1cccc(N2CCCC2=O)c1)S(C)(=O)=O` (stereo not given) is -9.157%; for `CC[C@@]1(O)CCN(C(=O)c2ccsc2)C[C@H]1O` it is -12.48%. The figure for `Cc1nc[nH]c1CN1CCn2nc(CN3Cc4ccccc4C3)cc2C1` is 5.533%; for `CC(C(=O)NCCN1CCCCCC1)n1cncn1` (stereo not given) it is 6.754%; for `O=C(N1CCCO1)[C@]12COC[C@H]1CN(Cc1nccs1)C2.O=C(O)C(F)(F)F` it is -2.706%. The figure for `O=C(C1CCCN(C2CCOCC2)C1)N1Cc2ccccc2C1` (stereo not given) is 98.98%; for `CN(Cc1cc(C2CC2)[nH]n1)Cc1cc2ccc(F)cc2[nH]c1=O` it is -8.263%; for `O=C(O)c1cc(S(=O)(=O)Nc2ccc(F)cc2F)cc2c1OCCO2` it is 104.7%.

Consider `COc1ncnc(N)c1CNCCc1ccc(-n2cccn2)cc1`, for which the “Percent Effect” value turned out to be 93.72%. In the case of `Cn1c(=O)ccn(CC(=O)Nc2cccnc2)c1=O`, the “Percent Effect” value was found to be 18.35%. Take `Cc1ncc2c(n1)CCCC2NC(=O)c1ccncc1` (stereo not given): the “Percent Effect” value came to 4.921%.

As to `COCCCNC(=O)NCc1ccc(C)cc1`, the “Percent Effect” value is 9.073%.

Take `O=C(CN1CCCNC1=O)N(Cc1ccccc1)CC(F)F`: the “Percent Effect” value turned out to be -9.06%. The figure for `CC(=O)NCC1CCN(C(=O)c2csc(-c3ccc(C)cc3C)n2)CC1` is -1.979%. The figure for `O=C(O)[C@@H]1CCN(C(=O)c2ccccn2)[C@@H]1c1ccc(F)cc1` is 129.5%; for `COCCSCC(=O)NC1(c2cccc(Br)c2)CC1` it is -2.226%; for `COC(=O)c1cccc(C(=O)N(C)Cc2cccc(F)c2)c1` it is 85.67%. The figure for `CC(C)CN(CCc1ccccc1)Cc1nc2c(cnn2C)c(=O)[nH]1` is 122.3%. Take `COCC1c2c(cnn2C)CCN1C(=O)c1cscn1.O=C(O)C(F)(F)F` (stereo not given): the “Percent Effect” value came to 127.3%.

For `O=C(NC1CC1)c1ccnc(N2CCOC(c3ccc(Cl)c(Cl)c3)C2)c1` (stereo not given), the “Percent Effect” value was -23.24%.

With `CS(=O)(=O)N1C[C@@H]2CCN(C(=O)c3ccco3)[C@@H]2C1`, the “Percent Effect” value is given as -6.962%. The figure for `CN(Cc1ccncc1)C(=O)NCc1nnc2n1CCCCC2` is 124.1%; for `CNC(=O)N1Cc2cc(F)ccc2C2(CCN(C)CC2)C1.Cl` it is 3.324%; for `CCOC(=O)C1CCN(C(=O)c2cc(Br)ccc2-n2cnnn2)CC1` it is 129.1%. The figure for `CO[C@H]1CN(C(C)C)C[C@@H]1NC(=O)c1cc(-c2ccccc2O)n[nH]1` is 3.341%; for `CC(NC1CCN(C(=O)C2CCCCC2)CC1)c1nccs1` (stereo not given) it is -8.519%. In the case of `O=C(NCc1ccccc1OCCO)Nc1ccc2c(c1)CCC2`, the “Percent Effect” value is 17.01%. The figure for `CN(C)c1ncccc1C(=O)N1CCCC1Cn1cccn1` (stereo not given) is 111.6%. Take `CS(=O)(=O)N1CCCC1c1cccc(Cc2ccccc2F)n1` (stereo not given): the “Percent Effect” value came to 107.7%. The figure for `COCCN(Cc1cccnc1)c1nc(C)nc2oc(C)nc12` is 1.02%; for `CCC(=O)c1ccc(OCC(=O)NC(C)c2nnc(C)[nH]2)cc1` (stereo not given) it is 8.329%; for `COc1nc(C)ccc1CNC(=O)NC(C)Cc1c(C)nn(C)c1C` (stereo not given) it is -7.556%. The figure for `Oc1cc(CN2CCC(O)(Cn3ccnc3)CC2)nc2c(Cl)cccc12` is -8.472%. With `CCC(C)NC(=O)NCCCn1nc2ccccn2c1=O` (stereo not given), the “Percent Effect” value is given as -2.078%. Regarding `CC(C)(C)N1CCN(C(=O)c2cccnc2-n2cncn2)CC1`, the “Percent Effect” value was -9.982%.

With `O=C(Nc1cc(Cl)ccc1N1CCCCC1)c1ccccn1`, the “Percent Effect” value was -5.482%. As to `CN1[C@@H](c2ccccc2)[C@@H](C(=O)NCc2ccncc2)C[C@@]1(C)C(=O)O`, the “Percent Effect” value was 1.416%. The figure for `CC(=O)NC[C@H]1COCc2nc3cc(S(C)(=O)=O)ccc3n21` is -22.59%; for `CCOC(=O)N1CCC(C(=O)c2cc(F)ccc2F)CC1` it is -8.485%; for `COCc1nc2c(o1)CN(C(=O)NCc1ccccc1)C2` it is 27.3%. The figure for `Fc1ccc(OCC2CCCO2)c(NCc2noc(C3CC3)n2)c1` (stereo not given) is 2.456%. As to `O=C(NCCN1CCOCC1)c1cc(-c2ccccc2Cl)[nH]n1`, the “Percent Effect” value is listed as 0.5934%. The figure for `Cc1ccc2nc(C(=O)N(C)[C@@H]3CC[C@@H](N4CCCC4)[C@@H]3O)cn2c1` is 129%.

Consider `O=C(CC(F)(F)F)Nc1cc(F)ccc1OCC1CCCO1` (stereo not given), for which the “Percent Effect” value came to 91.81%. The figure for `CC(C)(C)C(=O)Cn1nc(C2CC2)cc(C(F)(F)F)c1=O` is 3.486%. Consider `CCn1ccnc1C1CCN(Cc2cccc(Cl)c2)CC1`, for which the “Percent Effect” value was determined as 9.663%. The figure for `O=C(COc1ccccc1)N1C[C@@H]2COC[C@]2(COc2cccnc2)C1.O=C(O)C(F)(F)F` is 107.1%.

As to `CCOC(C)c1nc(CN2CCC(NC(C)C)CC2)cs1` (stereo not given), the “Percent Effect” value is reported as 9.562%.

As to `CC(c1ncc(-c2ccccc2)o1)N1CCN(C(=O)N(C)C)CC1` (stereo not given), the “Percent Effect” value worked out at 106.8%. As for `CS(=O)(=O)Cc1ccc(Cl)cc1NCc1ccccc1F`, the “Percent Effect” value was found to be -2.816%. As to `C=C(C)CN(CC)C(=O)c1cc(Cl)ccc1NS(C)(=O)=O`, the “Percent Effect” value was -12.97%. For `Cc1cc(=O)c(C(=O)N2CCCCC2c2ccc(F)cc2)c[nH]1` (stereo not given), the “Percent Effect” value was -20.91%. Consider `CC(C)CO[C@H]1CN(S(=O)(=O)c2cn(C)cn2)[C@@H]2CCCO[C@H]12.O=C(O)C(F)(F)F`, for which the “Percent Effect” value came to -4.682%.

For the compound `Cc1n[nH]c(C)c1C1COCCN1C(=O)c1ccccc1` (stereo not given), the “Percent Effect” value was determined as 5.535%. The figure for `CN(C)CCNc1ncccc1CNC(=O)Nc1cc(F)cc(F)c1` is -8.67%; for `CNC(=O)COc1ccccc1CNC1CCc2ncnn2C1` (stereo not given) it is -1.235%. On to `CN(Cc1ccsc1)C(=O)c1cccc(F)c1`, for which the “Percent Effect” value is on record as 7.751%. The figure for `CC(C)c1noc(C(C)N2CCN(Cc3nc4ccccc4[nH]3)CC2)n1` (stereo not given) is -18.96%; for `Cc1ccoc1C(=O)N1CCNCC1C(=O)NCc1ccncc1` (stereo not given) it is -11.73%.

With `CCOc1ncccc1CNC(=O)Nc1ccccc1`, the “Percent Effect” value is reported as 95.65%. The figure for `COCCN1C(=O)C2(CCC(C(=O)Nc3ccccn3)CC2)N=C1C` (stereo not given) is 12.9%; for `Cc1nc(NC(=O)N2CCCC(C(F)(F)F)C2)nn1C` (stereo not given) it is -33.51%; for `Cc1ccccc1CC(=O)N1CCc2c(ncnc2N2CCOCC2)C1` it is 2.572%. The figure for `COc1ccc2c(CN3CCCN(Cc4ccncc4)CC3)n[nH]c2c1` is -3.33%; for `COc1cccc(-c2noc(C3CCN(Cc4cn(C)nc4C)C3)n2)c1` (stereo not given) it is -2.203%; for `CC(C)c1noc(CNc2cccc(-c3nnnn3C)c2)n1` it is -7.266%. The figure for `Cc1ccccc1C(=O)NC[C@@H]1CCN(C(=O)CN2CCCC2)C[C@H]1O` is 2.188%. As for `CC(=O)Nc1ncc(S(=O)(=O)Nc2ccc(F)cc2)s1`, the “Percent Effect” value is given as 1.75%. The figure for `CC(C)(CNC(=O)c1ccco1)NC(=O)OC(C)(C)C` is -7.413%.

As for `CCn1nc(C)c2ccn(CC(=O)NCCN3CCCCC3)c(=O)c21`, the “Percent Effect” value was 109.9%.

In the case of `O=C1CCCN1CCc1noc(-c2ccc3[nH]cnc3c2)n1`, the “Percent Effect” value was -10.57%. The figure for `O=C(CCNC(=O)c1ccoc1)Nc1ccccc1F` is -1.29%; for `Cc1nc(CNC(=O)NCC(F)(F)F)oc1C` it is 5.267%; for `CN(CCCn1cnc2c(N)ncnc21)Cc1ccccc1` it is 86.6%. Turning to `Cc1ccccc1NC(=O)Nc1cc(N2CCCC2)ncn1`, the “Percent Effect” value was -4.653%. As to `O=C(NCc1ccccc1Cn1ccnc1)N1CCOCC1`, the “Percent Effect” value is -11.31%. Consider `Cc1ccc(N2CCCN(C(=O)CCC3CCCO3)CC2)nn1` (stereo not given), for which the “Percent Effect” value is given as 87.48%.

Turning to `CCOc1ncccc1Cn1cc(-c2nccn2C)nn1`, the “Percent Effect” value was -13.21%. The figure for `O=C(O)C(F)(F)F.O=C(c1cc[nH]n1)N1CC[C@@H]2CN(Cc3ccccc3)S(=O)(=O)[C@@H]2CC1` is -14%. `CCn1cc2c(n1)C(COC)CN(Cc1ccoc1)C2` (stereo not given): the “Percent Effect” value turned out to be -1.069%. The figure for `CN1CCN(C2CCN(CCOc3ccc(F)cc3)CC2)C1=O` is -2.232%; for `CC(=O)N1CCC(C(=O)N2CCC(=Cc3cccc(F)c3)CC2)CC1` it is 0.4533%; for `CCCN1CCC(N(C)C(=O)c2cc(C)nc3cc(F)ccc23)CC1` it is 11.04%.

For the compound `Cn1cc(Br)cc(NC(=O)CC2CCC2)c1=O`, the “Percent Effect” value amounted to 5.375%. The figure for `CC(=O)NCCCc1ncnn1-c1cccc(Cl)c1` is -6.102%. The figure for `CN(C)CC(=O)N1CCc2ncnc(-c3cncnc3)c2CC1.O=C(O)C(F)(F)F` is 2.289%; for `O=C(COC1CCCC1)N1C[C@@H]2COC[C@]2(COc2cccnc2)C1.O=C(O)C(F)(F)F` it is 91.64%; for `Oc1cc(-c2nccs2)nc(C2CCN(Cc3cccs3)CC2)n1` it is 87.73%. Consider `COc1ccc2c(c1)CC(NCCCn1nc(C)nc1C)CC2` (stereo not given), for which the “Percent Effect” value came out at 101%. `CCOC(=O)N1CC(=O)N(CCc2ccccc2)CC(O)C1` (stereo not given): the “Percent Effect” value is reported as 123.2%. On to `CCCC(=O)N1CCC(C(=O)NCCNc2ncccn2)CC1`, for which the “Percent Effect” value worked out at 97.7%. As for `O=C(O)C(F)(F)F.O=C(O)C(F)(F)F.c1ccc(CN2CCc3ncnc(-c4cccnc4)c3CC2)nc1`, the “Percent Effect” value is 17.47%.
